Laboratory results published in PubChem BioAssay (NCATS).
Results filed as inconclusive are left out. A call without a number means that no potency is given here. Active and inactive are the calls of the source. The call rests on the fitted dose curve; in most records, active means well fitted inhibition curve with a large enough effect; inconclusive means small, poorly fitted or top-dose-only effect; inactive means no such curve, though single readings can be large or run the other way.

Each compound was assayed against Retinal dehydrogenase 2 (Homo sapiens) (UniProt O94788) (assay: qHTS for Inhibitors of the Aldehyde Dehydrogenase Family (ALDH1A2) Confirmation screens (AID 2061314; further: nearly all actives have a fitted effect of over 65% in size; further: potency means the concentration at half of the fitted maximal effect)). Conditions: ALDH1A2 enzyme inhibition qHTS confirmation; series mostly up to 45.9 µM.

Structure (SMILES) | Potency
CN(C)c1cccc(-c2cnc(N3CCC(c4ncc[nH]4)CC3)s2)c1 | inactive
COc1cccc(CNC(=O)c2ccc3c(c2)sc2nc(-c4ccccc4)cn23)c1OC | inactive
COc1ccc(C2=NN(CC(=O)NCCc3ccc(OC)c(OC)c3)C(=O)CC2)cc1 | inactive
COc1ccc(C2=Nn3c(nnc3-c3ccccc3OC)SC2)cc1OC1CCCC1 | 6.34 µM (active)
CC(=O)c1c(C)n(-c2ccc(C)cc2)c2ccc(OC(=O)COc3ccccc3)cc12 | inactive
O=C1Nc2cc(Cl)ccc2/C1=C\c1cc(Cl)c(O)c(Cl)c1 | 25.2 µM (active)
Cc1ccc(S(=O)(=O)Nc2cnccc2C(=O)Nc2nc(C(=O)O)cs2)cc1 | inactive
COc1ccc(C2Nc3ccccc3C(=O)N2Cc2ccco2)cc1COc1ccc(N)cc1 (stereo unspecified) | 4.49 µM (active)
O=C1Cc2cc(S(=O)(=O)N3CCNCC3)ccc2N1 | 17.9 µM (active)
COc1ccc(C(=O)N(Cc2ccco2)Cc2ccco2)c(O)c1 | 17.9 µM (active)
O=C(O)CN1C(=O)/C(=C/c2ccc(-c3cccc(Cl)c3)o2)SC1=S | 22.5 µM (active)
O=C1Cc2cc(S(=O)(=O)N3CCN(c4ccc(F)cc4)CC3)ccc2N1 | inactive
CC(=O)N1CCN(c2ccc(NCc3ccc4c(c3)OCO4)cc2)CC1 | 8.96 µM (active)
Cc1ccc(-c2cccc(C=O)c2)c(C)c1 | inactive
CCOC(=O)C1CCN(C(=O)C(C)(C)NC(=O)Nc2ccc(N(C)C)cc2)CC1 | 12.7 µM (active)
CCOC(=O)c1[nH]c2c(c1C)C(=S)CC(c1ccco1)C2 (stereo unspecified) | 12.7 µM (active)
Cc1ccc(-c2cc(C(=O)NCc3cccc(F)c3)nn3cnnc23)cc1 | inactive
CSCCC(NS(=O)(=O)c1ccc2c(c1)oc(=O)n2C)C(=O)N1CCN(c2ccc(C(C)=O)cc2)CC1 (stereo unspecified) | inactive
CC(=O)Nc1sc2c(c1-c1csc3ccccc13)CCNC2 | 15.9 µM (active)
Cc1sc(NC(=O)Cc2ccc3c(c2)OCO3)nc1-c1ccc2c(c1)CCN2 | 4 µM (active)
O=C1Nc2ccc(Cl)cc2/C1=C\c1cc(Cl)c(O)c(Cl)c1 | 12.7 µM (active)

These compounds were tested against Retinaldehyde dehydrogenase 3 (Homo sapiens) (UniProt P47895) (assay: qHTS for Inhibitors of the Aldehyde Dehydrogenase Family (ALDH1A3) Primary screen (AID 2061315)). Conditions: ALDH inhibition qHTS; series mostly up to 56 µM.

Structure (SMILES) | Potency
O=C(O)c1ccc2c(c1)C(=O)N(CCc1ccc(O)cc1)C2=O | inactive
CN1CCN(c2ccc(NC(=O)CN(C)Cc3c(O)ccc4ccccc34)cc2)CC1 | inactive
Cc1nc(C(C)Nc2ncnc3ccc(-c4ccc5c(c4)OCO5)cc23)cs1 (stereo unspecified) | inactive
CC(C)(C)c1ccc(S(=O)(=O)c2cnc(SCC(=O)Nc3ccc(F)c(Cl)c3)[nH]c2=O)cc1 | inactive
NC(=O)C1CCN(c2nc(-c3ccc4ccccc4c3)cs2)CC1 | inactive
Cc1cc(C)nc(NC(=S)N2CCN(c3ccc4cn(C)nc4c3)CC2)c1 | inactive
Cc1ccc(CCN2C(=O)c3ccc(C(=O)O)cc3C2=O)cc1 | inactive
CN(C)c1ccc(-c2cc[nH]c(=O)c2N)cc1 | inactive
CN(C)c1cccc(-c2cnc(N3CCC(c4ncc[nH]4)CC3)s2)c1 | inactive
COc1ccc(C2=Nn3c(nnc3-c3ccccc3OC)SC2)cc1OC1CCCC1 | inactive
O=C1Nc2cc(Cl)ccc2/C1=C\c1cc(Cl)c(O)c(Cl)c1 | inactive
Cc1ccc(S(=O)(=O)Nc2cnccc2C(=O)Nc2nc(C(=O)O)cs2)cc1 | inactive
COc1ccc(C2Nc3ccccc3C(=O)N2Cc2ccco2)cc1COc1ccc(N)cc1 (stereo unspecified) | inactive
O=C1Cc2cc(S(=O)(=O)N3CCNCC3)ccc2N1 | inactive
COc1ccc(C(=O)N(Cc2ccco2)Cc2ccco2)c(O)c1 | inactive
O=C(O)CN1C(=O)/C(=C/c2ccc(-c3cccc(Cl)c3)o2)SC1=S | inactive
O=C1Cc2cc(S(=O)(=O)N3CCN(c4ccc(F)cc4)CC3)ccc2N1 | inactive
CCOC(=O)c1[nH]c2c(c1C)C(=S)CC(c1ccco1)C2 (stereo unspecified) | inactive
CC(=O)Nc1sc2c(c1-c1csc3ccccc13)CCNC2 | inactive
Cc1sc(NC(=O)Cc2ccc3c(c2)OCO3)nc1-c1ccc2c(c1)CCN2 | inactive
O=C1Nc2ccc(Cl)cc2/C1=C\c1cc(Cl)c(O)c(Cl)c1 | inactive

What follows are compounds tested against Aldehyde dehydrogenase 1A1 (Homo sapiens) (UniProt P00352) (assay: qHTS for Inhibitors of the Aldehyde Dehydrogenase Family (ALDH1A1) Confirmatory screens (AID 2061316; further: nearly all actives have a fitted effect of over 65% in size; further: potency means the concentration at half of the fitted maximal effect)). Conditions: ALDH inhibition qHTS; series mostly up to 47.3 µM.

Structure (SMILES) | Potency
O=C(O)c1ccc2c(c1)C(=O)N(CCc1ccc(O)cc1)C2=O | inactive
CN1CCN(c2ccc(NC(=O)CN(C)Cc3c(O)ccc4ccccc34)cc2)CC1 | 5.04 µM (active)
Cn1sc(=O)n(Cc2ccccc2)c1=O | 0.283 µM (active)
CC(C)(C)c1ccc(S(=O)(=O)c2cnc(SCC(=O)Nc3ccc(F)c(Cl)c3)[nH]c2=O)cc1 | 0.634 µM (active)
Cc1cc(C)nc(NC(=S)N2CCN(c3ccc4cn(C)nc4c3)CC2)c1 | 7.12 µM (active)
CN(C)c1ccc(-c2cc[nH]c(=O)c2N)cc1 | 4 µM (active)
COc1ccc(-c2nc(CCNC(=O)c3c(F)cccc3Cl)cs2)cc1 | inactive
O=C(Cc1ccc(F)cc1)Nc1cccc(-c2nc3cccnc3s2)c1 | inactive
Cc1oc(-c2ccccc2F)nc1CS(=O)(=O)CC(=O)N1CCN(c2cccc(C(F)(F)F)c2)CC1 | inactive
CN(C)c1cccc(-c2cnc(N3CCC(c4ncc[nH]4)CC3)s2)c1 | 0.201 µM (active)
CC(=O)c1c(C)n(-c2ccc(C)cc2)c2ccc(OC(=O)COc3ccccc3)cc12 | inactive
O=C1Nc2cc(Cl)ccc2/C1=C\c1cc(Cl)c(O)c(Cl)c1 | 22.5 µM (active)
COc1ccc(C2Nc3ccccc3C(=O)N2Cc2ccco2)cc1COc1ccc(N)cc1 (stereo unspecified) | 1.79 µM (active)
COc1ccc(C(=O)N(Cc2ccco2)Cc2ccco2)c(O)c1 | 7.12 µM (active)
O=C(O)CN1C(=O)/C(=C/c2ccc(-c3cccc(Cl)c3)o2)SC1=S | 7.98 µM (active)
Cc1ccc(-c2cccc(C=O)c2)c(C)c1 | inactive
CCOC(=O)c1[nH]c2c(c1C)C(=S)CC(c1ccco1)C2 (stereo unspecified) | 2.01 µM (active)
CSCCC(NS(=O)(=O)c1ccc2c(c1)oc(=O)n2C)C(=O)N1CCN(c2ccc(C(C)=O)cc2)CC1 (stereo unspecified) | inactive
Cc1sc(NC(=O)Cc2ccc3c(c2)OCO3)nc1-c1ccc2c(c1)CCN2 | 3.18 µM (active)
